Screening results from PubChem BioAssay.
Hits are enriched below; roughly 1% of the tested compounds scored in any of these assays.
BLM helicase inh-1 – inhibitors of human Bloom syndrome helicase BLM. recombinant BLM DNA unwinding, fluorescence dequenching. actives 0.2% (n = 350,000). Potency, µM (titrated, usually from 56.1 µM), for inactives: top-dose activity change, negative = inhibition, actives largely listed as inhibitors. P54132;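 also: plate controls were vehicle for no effect and no enzyme for full effect; nearly all actives have a fitted effect of over 35% in size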
L3MBTL1 block – blocks human L3MBTL1; AlphaScreen L3MBTL1–H3K9me1 peptide binding; Potency, µM (highest dose often 57.1 µM), for the others: at the top dose activity, negative = inhibition, usual class: inhibitors; actives 0.66% (n = 230,000); AID 485360; also: % is scaled to controls: 0 for no effect and ±100 for the full control effect; nearly all actives have a fitted effect of over 60% in size
Target sequence (Q9Y468 whole entry, looked up): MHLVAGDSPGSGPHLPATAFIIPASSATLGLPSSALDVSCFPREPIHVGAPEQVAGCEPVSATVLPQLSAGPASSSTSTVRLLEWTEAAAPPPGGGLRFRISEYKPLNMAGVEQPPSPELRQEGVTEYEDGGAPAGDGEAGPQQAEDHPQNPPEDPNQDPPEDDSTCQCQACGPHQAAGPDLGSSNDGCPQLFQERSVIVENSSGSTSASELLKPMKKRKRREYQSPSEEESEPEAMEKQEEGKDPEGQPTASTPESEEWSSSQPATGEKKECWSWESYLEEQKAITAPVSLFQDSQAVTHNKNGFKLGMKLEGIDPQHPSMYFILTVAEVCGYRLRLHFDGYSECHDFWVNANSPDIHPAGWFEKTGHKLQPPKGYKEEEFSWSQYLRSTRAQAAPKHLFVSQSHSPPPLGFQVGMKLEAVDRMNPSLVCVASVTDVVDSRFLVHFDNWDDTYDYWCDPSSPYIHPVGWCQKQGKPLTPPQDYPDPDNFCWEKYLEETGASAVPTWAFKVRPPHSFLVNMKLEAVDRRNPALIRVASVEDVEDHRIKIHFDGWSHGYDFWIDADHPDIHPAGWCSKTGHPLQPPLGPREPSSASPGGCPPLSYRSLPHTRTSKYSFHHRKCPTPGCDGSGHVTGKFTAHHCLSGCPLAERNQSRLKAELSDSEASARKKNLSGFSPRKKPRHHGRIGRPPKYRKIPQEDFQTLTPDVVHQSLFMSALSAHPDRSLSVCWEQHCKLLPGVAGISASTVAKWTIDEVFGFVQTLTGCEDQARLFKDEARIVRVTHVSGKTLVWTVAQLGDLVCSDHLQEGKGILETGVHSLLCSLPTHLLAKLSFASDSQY
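Read-out is AlphaScreen signal from streptavidin donor and nickel chelate acceptor beads (10 ug/mL final each) bridging L3MBTL1 (50 nM) and biotinylated K9-monomethylated H3(1-15) peptide (75 nM), after 30 min compound exposure at room temperature.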
APE1 inh-1 – inhibitors of human APE1 endonuclease | recombinant APE1, TAMRA/BHQ-2 abasic DNA cleavage fluorescence | P27695 | Potency, µM (highest dose often 65.8 µM), inactives show top-dose activity change, negative = inhibition, usual class: inhibitors | actives 0.35% (n = 350,000);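 also: plate controls were vehicle for no effect and reference inhibitor for full effect; nearly all actives have a fitted effect of over 55% in size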
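Step 1: APE1 (0.75 nM) with compound, 15 min RT. Step 2: add 50 nM fluorophore/quencher THF duplex. Step 3: three fluorescence reads 60 s apart (525/598 nm); read 3 minus read 1 = reaction progress.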
FEN1 inh-1 – inhibitors of human flap endonuclease 1. Recombinant FEN1 flap cleavage, fluorescence, 15 min. Potency, µM (highest dose often 114 µM), inactives show top-dose activity change, negative = inhibition, hits mostly inhibitors. actives 0.35% (n = 390,000); also: % is scaled to controls: 0 for no effect and ±100 for the full control effect; nearly all actives have a fitted effect of over 65% in size
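In this screen, 50 nM flap DNA substrate was added to 10 nM FEN1 pretreated with compound for 15 min at room temperature; cleavage was followed with reads at 0 and 15 min, and Hill fitting gave concentration–response parameters.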
WRN helicase inh-1 – WRN helicase (human) inhibition. Potency, µM (titrated, usually from 114 µM), inactives show at the highest dose activity change, negative = inhibition, actives largely listed as inhibitors. actives 0.46% (n = 360,000). WRN helicase unwinding, fluorescent forked duplex, kinetic; also: % is scaled to controls: 0 for no effect and ±100 for the full control effect; nearly all actives have a fitted effect of over 55% in size
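Enzyme (20 nM final) and test compound sit together 15 min at room temperature before substrate addition. Substrate is a single-forked duplex oligonucleotide (100 nM) labelled with fluorophore and quencher, with 2 mM ATP; helicase unwinding raises red fluorescence, read kinetically.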
RECQ1 inh-1 – RECQ1 (human) helicase inhibition; P46063; RECQ1 DNA unwinding, red fluorescence kinetic read; Potency, µM (highest dose often 57.3 µM), for the others: at the highest dose activity, negative = inhibition, actives largely listed as inhibitors; actives 0.54% (n = 240,000); AID 2549;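 also: plate controls were vehicle for no effect and no enzyme for full effect; nearly all actives have a fitted effect of over 30% in size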
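RECQ1T1 50 nM; forked duplex (20 bp + 30-nt ss tails) 200 nM, ATP 2 mM final; pH 8.0, 2 mM MgCl2, 2.5 ug/ml poly(dI-dC); 15 min compound preincubation; discontinuous kinetic read over 2 h at RT.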
DNA dye displace – displaces fluorescent dye from DNA, flagging APE1 artifacts. actives 7% (n = 480). Potency, µM (top dose mostly 28.5 µM), inactives show at the top dose activity change, negative = inhibition, hits mostly inhibitors. DNA fluorescent dye displacement counterscreen, fluorescence. shares compounds with APE1 inh-1;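 also: loss of thiazole orange fluorescence as the dye is displaced from duplex DNA; 0% = ThO with dsDNA and no compound and -100% = ThO without dsDNA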
EndoIV counter – Endo IV (E. coli) inhibition counter-screen. shares compounds with APE1 inh-1. E. coli Endo IV, fluorogenic AP-site DNA cleavage. Potency, µM (doses to about 27.1 µM), for inactives: at the highest dose activity change, negative = inhibition, usual class: inhibitors. actives 4% (n = 560). AID 2565;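 also: plate controls were uninhibited enzyme wells for no effect and no enzyme buffer wells for full effect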
APE1 inh-2 – APE1 (human) endonuclease inhibition, confirmation. shares compounds with APE1 inh-1. purified APE1, fluorogenic abasic-site DNA cleavage. Potency, µM (doses to about 57.1 µM), without a hit: at the highest dose activity change, negative = inhibition, most hits filed as inhibitors. actives 44% (n = 750). AID 2572; also: % is scaled to controls: 0 for no effect and ±100 for the full control effect; nearly all actives have a fitted effect of over 30% in size
APE1 FP inh – compounds that displace a DNA probe from human APE1. shares compounds with APE1 inh-1. actives 7% (n = 480). APE1 binding to TAMRA-labelled double-stranded DNA, fluorescence polarization displacement. Potency, µM (highest dose often 28.5 µM), for inactives: at the highest dose activity, negative = inhibition, hits mostly inhibitors; also: % is scaled to controls: 0 for no effect and ±100 for the full control effect
BLM inh – BLM (human) helicase inhibition, confirmation. BLM DNA unwinding, fluorescence quenching, biochemical. actives 40% (n = 220). shares compounds with BLM helicase inh-1. Potency, µM, for inactives: max response, negative = inhibition, usual class: inhibitors;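 also: strand separation dequenches TAMRA so unwinding raises red fluorescence; series mostly up to about 69 µM; % is scaled to controls: 0 for no effect and ±100 for the full control effect; nearly all actives have a fitted effect of over 45% in size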
RECQ1 inh conf – confirmation of human RECQ1 helicase inhibitors; shares compounds with RECQ1 inh-1; RECQ1 helicase DNA unwinding, fluorescence; actives 28% (n = 610); Potency, µM (titrated, usually from 229 µM), without a hit: at the top dose activity change, negative = inhibition, actives largely listed as inhibitors; also: % is scaled to controls: 0 for no effect and ±100 for the full control effect; nearly all actives have a fitted effect of over 45% in size
RECQ1 ADP FP – counter-screen for RECQ1 inhibitors: ADP displacement. shares compounds with RECQ1 inh-1. ADP fluorescence polarization displacement counterscreen. Potency, µM (top dose mostly 228 µM), inactives show at the highest dose activity change, negative = inhibition, actives largely listed as inhibitors. actives 27% (n = 530); also: % is scaled to controls: 0 for no effect and ±100 for the full control effect; nearly all actives have a fitted effect of over 45% in size
RECQ1 inh-2 – confirmation of human RECQ1 helicase inhibitors | shares compounds with RECQ1 inh-1 | recombinant RECQ1 DNA unwinding, red fluorescence | actives 15% (n = 1,100) | Potency, µM (top dose mostly 119 µM), for inactives: at the top dose activity, negative = inhibition, hits mostly inhibitors; also: % is scaled to controls: 0 for no effect and ±100 for the full control effect; nearly all actives have a fitted effect of over 50% in size
FEN1 inh-2 – confirmation of human FEN1 inhibitors; shares compounds with FEN1 inh-1; FEN1 flap cleavage, TAMRA/BHQ2 fluorogenic DNA substrate; Potency, µM, most hits filed as inhibitors; actives 79% (n = 880); also: nearly all actives have a fitted effect of over 60% in size
WRN helicase inh-2 – confirmation of human WRN helicase inhibitors; shares compounds with WRN helicase inh-1; WRN helicase DNA unwinding, fluorescence kinetic; Potency, µM (series often up to 57.1 µM), for inactives: at the highest dose activity, negative = inhibition, actives largely listed as inhibitors; actives 63% (n = 610); AID 720497; also: nearly all actives have a fitted effect of over 65% in size
TO displacement – DNA binding via thiazole orange displacement | shares compounds with WRN helicase inh-1 | thiazole orange DNA binding displacement, fluorescence | Potency, µM (top dose mostly 57.1 µM), for the others: at the top dose activity change, negative = inhibition, actives largely listed as inhibitors | actives 10% (n = 610);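 also: drop in dye fluorescence marks compound binding to DNA; % is scaled to controls: 0 for no effect and ±100 for the full control effect; nearly all actives have a fitted effect of over 60% in size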
BLM helicase inh-2 – BLM helicase inhibition, WRN selectivity check. Recombinant BLM helicase DNA unwinding, red fluorescence. shares compounds with WRN helicase inh-1. actives 60% (n = 610). Potency, µM (doses to about 57.1 µM), for inactives: top-dose activity change, negative = inhibition, hits mostly inhibitors; also: nearly all actives have a fitted effect of over 60% in size
The depositor's hits bear a star; i = inactive; u = inconclusive; x = not tested or not shown; ! = a repeat was not active; [ ] = another dose, or the depositor's remark. Calls follow the shape of the dose curve; as a rule, active = well fitted curve in the direction sought with a large enough effect; inconclusive = small, poorly fitted or top-dose-only effect, or another doubt; inactive = no such curve, though single readings can be large; an effect the other way counts as inactive or inconclusive. Potency is read from the fitted curve at half-maximal effect.

SMILES	BLM helicase inh-1	L3MBTL1 block	APE1 inh-1	FEN1 inh-1	WRN helicase inh-1	RECQ1 inh-1	RECQ1 inh conf	RECQ1 ADP FP	others
CN[C@H]1C[C@@H](N)[C@H](O)[C@@H](O[C@@H]2O[C@H](CO)[C@H](O)[C@@H]3OC4(O[C@H]23)O[C@H](C(N)CO)[C@H](O)[C@H](O)[C@H]4O)[C@@H]1O (stereo not given in full)	x	x	1%	x	x	x	x	x
CCNC1(c2cccs2)CCCCC1=O (stereo not given)	x	x	5%[21 µM]	x	x	x	x	x
COc1ccc(CN2C(=O)NC(=O)/C(=C/c3ccoc3)C2=O)cc1	-20%	u	8.9µM*	22µM*	40µM*	u	x	x	DNA dye displace=0%;EndoIV counter=-9%;APE1 inh-2=4µM*;APE1 FP inh=u;FEN1 inh-2=76*;WRN helicase inh-2=7.6µM*;TO displacement=-3%;BLM helicase inh-2=2.4µM*
CCC12CCN(Cc3ccc(F)cc3)CC1Oc1c(O)cccc12 (stereo not given)	x	x	20%	x	x	x	x	x
CC[C@]1(O)CC(O[C@@H]2CC(N(C)C)C(O)C(C)O2)c2c(cc3c(c2O)C(=O)c2c(O)cccc2C3=O)C1C(=O)OC (stereo not given in full)	28%	x	14µM*	x	x	10µM*	112µM*	4.5µM*
CCCC[N+](=O)[O-]	x	x	-3%	x	x	-16%	x	x
C=CCn1c(O)c(/C(CC)=N/NC(=S)Nc2ccccc2)c(=O)[nH]c1=O	-2%	0%	u	2%	-9%	-12%	x	x	APE1 inh-2=u
Cc1ccc(CSc2n[nH]c(N)n2)cc1	-8%	-6%	11%	-6%	3%	28µM*	x	x	RECQ1 inh-2=-6%
O=c1c(O)c(-c2ccc(O)c(O)c2)oc2cc(O)cc(O)c12	-14%	x	1.3µM*!	40µM*	u	1.8µM*!	u	13µM*	EndoIV counter=-63%[57.1 µM];APE1 inh-2=-37%;WRN helicase inh-2=1.2µM*;TO displacement=u;BLM helicase inh-2=1.1µM*
CCCCn1c(NS(=O)(=O)c2ccccc2)c(C(=O)OCC)c2nc3ccccc3nc21	1.4µM*	4.5µM*	3%	-6%	-35%	-3%	x	x	BLM inh=-10%
COc1cc(-c2oc3cc(O)cc(O)c3c(=O)c2O)ccc1O	-6%	x	u	u	x	-10%	x	x
Cc1cc2c(C(C)C)c(O)c(O)c(C=O)c2c(O)c1-c1c(C)cc2c(C(C)C)c(O)c(O)c(C=O)c2c1O	28µM*!	u	25µM*!	2.5µM*	x	14µM*!	22µM*	14µM*
CS/C(N)=C(C#N)/C(C#N)=C(\N)SC	7%	x	3%	x	x	i	x	x
O=c1c2ccccc2nc(/C=C/c2cccnc2)n1Cc1ccccc1	-6%	6.3µM*	u	89µM*	32µM*	-7%	x	x	APE1 inh-2=28µM*;WRN helicase inh-2=-7%;TO displacement=-9%;BLM helicase inh-2=-29%
O=[N+]([O-])c1ccc(NCc2ccccc2)c2nonc12	-8%	3%	-3%	-15%	-1%	11µM*	20µM*	2.2µM*	RECQ1 inh-2=45µM*
CC[C@H](C)[C@H]1O[C@]2(C=C[C@@H]1C)C[C@@H]1C[C@@H](C/C=C(\C)[C@@H](O[C@H]3C[C@H](OC)[C@@H](O[C@H]4C[C@H](OC)[C@@H](O)[C@H](C)O4)[C@H](C)O3)[C@@H](C)/C=C/C=C3\CO[C@@H]4[C@H](O)C(C)=C[C@@H](C(=O)O1)[C@]34O)O2	x	x	4%	x	x	x	x	x
CC[C@@]1(O)CC(O)c2c(cc3c(c2O)C(=O)c2c(O)ccc(O)c2C3=O)C1C(=O)OC (stereo not given in full)	u	x	u	x	x	4µM*	50µM*	0.89µM*
CCCCN1C(=O)/C(=C/C=C/c2ccco2)C(=O)NC1=S	41%	3.5µM*	32µM*	25µM*	2.7µM*	14µM*	x	x	DNA dye displace=30%;EndoIV counter=53%;APE1 inh-2=14µM*;APE1 FP inh=65%;FEN1 inh-2=34*;WRN helicase inh-2=12µM*;TO displacement=83%;BLM helicase inh-2=6.8µM*
Cc1cccn2c(=O)c(C=Nc3ccccc3)c(NCc3ccco3)nc12	0%	-5%	u	u	-35%	u	x	x	RECQ1 inh-2=12%
